Among the data in PubChem BioAssay (EPA / NIEHS) are outcome and AC50 values, retold here.

Active and inactive are the calls of the source. How the source made its calls: active means hit-call score of the fitted dose curve at least 0.9, where 1 is the maximum; inactive means score below 0.9.

Read-out in test [1]: Interleukin-1 alpha (IL1a), IL1A (gene 3552)
Put plainly: BSK_KF3CT_IL1a: BioMAP Diversity Plus: KF3CT Assay for Interleukin-1 alpha (IL1a) Biomarker Activity (AID 2283070). The conditions noted are these: primary human keratinocytes with fibroblasts; actives raise or lower the signal. The method in brief:
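Human keratinocyte plus foreskin fibroblast primary co-culture, sampled 24 h after chemical dosing. IL-1a measured by ELISA; responses fitted bidirectionally against DMSO baseline (negative control), so gain or loss of signal both count.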

Read-out in test [2]: TIMP metallopeptidase inhibitor 2 (TIMP2), TIMP2 (gene 7077)
Put plainly: BSK_KF3CT_TIMP2: BioMAP Diversity Plus: KF3CT Assay for TIMP metallopeptidase inhibitor 2 (TIMP2) Biomarker Activity (AID 2283071). The note with it: primary human keratinocytes with fibroblasts; actives raise or lower the signal. In a few lines:
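Human primary keratinocyte/foreskin fibroblast co-culture dosed with chemical and sampled at 24 h. TIMP-2 levels quantified by ELISA; bidirectional fitting against DMSO negative control as baseline.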

Read-out in test [3]: Transforming growth factor beta 1 (TGFb1), TGFB1 (gene 7040)
Put plainly: BSK_KF3CT_TGFb1: BioMAP Diversity Plus: KF3CT Assay for Transforming growth factor beta 1 (TGFb1) Biomarker Activity (AID 2283072). The note with it: primary human keratinocytes with fibroblasts; actives raise or lower the signal. In a few lines:
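Human keratinocyte plus foreskin fibroblast primary co-culture, dosed with chemical for 24 h. TGF-b1 quantified by ELISA. Activity fitted bidirectionally against DMSO negative control as baseline.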

Read-out in test [4]: C-C motif chemokine 2 (Homo sapiens) (UniProt P13500)
Put plainly: BSK_KF3CT_MCP1: BioMAP Diversity Plus: KF3CT Assay for Monocyte Chemoattractant Protein 1 (MCP1/CCL2) Biomarker Activity (AID 2283073). The note with it: primary human keratinocytes with fibroblasts; actives raise or lower the signal. The method in brief:
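KF3CT skin co-culture (keratinocytes/foreskin fibroblasts), 24 h post-dose; MCP-1 by ELISA; gain/loss of signal fit bidirectionally vs DMSO baseline.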

Read-out in test [5]: Matrix Metallopeptidase 9 (MMP9), MMP9 (gene 4318)
Put plainly: BSK_KF3CT_MMP9: BioMAP Diversity Plus: KF3CT Assay for Matrix Metallopeptidase 9 (MMP9) Biomarker Activity (AID 2283074).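 On AC50: MMP9 protein level quantified by ELISA in the co-culture.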 The note with it: primary human keratinocytes with fibroblasts; actives raise or lower the signal. The method in brief:
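Keratinocyte plus foreskin fibroblast human primary skin co-culture was dosed with chemical and MMP-9 was quantified by ELISA 24 h later. Bidirectional curve fitting used DMSO as negative control and activity baseline.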

Read-out in test [6]: urokinase plasminogen activator (uPA), PLAU (gene 5328)
Put plainly: BSK_KF3CT_uPA: BioMAP Diversity Plus: KF3CT Assay for urokinase plasminogen activator (uPA) Biomarker Activity (AID 2283075). The note with it: primary human keratinocytes with fibroblasts; actives raise or lower the signal. In a few lines: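 Human keratinocyte plus foreskin fibroblast primary co-culture exposed to chemical for 24 h. uPA levels were quantified by ELISA, and activity was fitted bidirectionally against a DMSO negative-control baseline.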

Read-out in test [7]: CD40, CD40 (gene 958)
Put plainly: BSK_LPS_CD40: BioMAP Diversity Plus: LPS Assay for CD40 Biomarker Activity (AID 2283076). The conditions noted are these: primary human HUVEC with PBMC; actives raise or lower the signal. The method in brief:
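ELISA readout of CD40 in HUVEC/PBMC co-culture (BSK_LPS system), 24 h post-dosing; bidirectional curve fit, DMSO baseline; parallel SRB total-protein staining for cytotoxicity.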

Read-out in test [8]: E-selectin (Homo sapiens) (UniProt P16581)
Put plainly: BSK_LPS_Eselectin: BioMAP Diversity Plus: LPS Assay for Eselectin Biomarker Activity (AID 2283077). The note with it: primary human HUVEC with PBMC; actives raise or lower the signal. In a few lines:
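ELISA readout of E-selectin, 24 h post-dose, HUVEC + PBMC co-culture (LPS system). Gain or loss of signal vs DMSO baseline, bidirectional fit.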

Read-out in test [9]: Interleukin-8 (IL8), CXCL8 (gene 3576)
Put plainly: BSK_LPS_IL8: BioMAP Diversity Plus: LPS Assay for Interleukin-8 (IL8) Biomarker Activity (AID 2283078). The conditions noted are these: primary human HUVEC with PBMC; actives raise or lower the signal. In a few lines:
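HUVEC + PBMC co-culture, LPS-activated; test chemicals dosed, IL-8 read by ELISA at 24 h. Bidirectional curve fit vs DMSO baseline (gain or loss of signal).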

Test [10] in a line: BSK_LPS_SRB: Viability Assessment in the BioMAP Diversity Plus: LPS Assay (AID 2283079).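 Further: total protein by sulforhodamine B absorbance as a cytotoxicity measure; measured one day after compound addition.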 The note with it: primary human HUVEC with PBMC. In a few lines:
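HUVEC + PBMC co-culture, LPS-stimulated; compound 24 h. 10% TCA fix, 0.1% SRB stain, A560. Bidirectional fit vs DMSO.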

Read-out in test [11]: Interleukin-1 alpha (IL1a), IL1A (gene 3552)
Nature of the test: BSK_LPS_IL1a: BioMAP Diversity Plus: LPS Assay for Interleukin-1 alpha (IL1a) Biomarker Activity (AID 2283080). The note with it: primary human HUVEC with PBMC; actives raise or lower the signal. The method in brief: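 HUVEC/PBMC co-culture, LPS system; 24 h after dosing; IL-1a by ELISA; gain or loss of signal fitted bidirectionally vs DMSO baseline.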

Read-out in test [12]: Monocyte Chemoattractant Protein-1 (MCP1), CCL2 (gene 6347)
Nature of the test: BSK_LPS_MCP1: BioMAP Diversity Plus: LPS Assay for Monocyte Chemoattractant Protein-1 (MCP1) Biomarker Activity (AID 2283081).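 On AC50: secreted MCP-1 protein quantified by ELISA in culture supernatant.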 The conditions noted are these: primary human HUVEC with PBMC; actives raise or lower the signal. In a few lines:
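ELISA read-out of MCP-1 after 24 h chemical dosing of a human umbilical vein endothelial cell/peripheral blood mononuclear cell co-culture stimulated with LPS. Gain or loss of signal fitted relative to DMSO controls.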

Test [13] can be described thus: BSK_LPS_PGE2: BioMAP Diversity Plus: LPS Assay for Prostaglandin E2 (PGE2) Biomarker Activity (AID 2283082).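 On AC50: secreted prostaglandin E2 measured by ELISA in LPS-stimulated co-culture.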 The conditions noted are these: primary human HUVEC with PBMC; actives raise or lower the signal. In a few lines:
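HUVEC plus PBMC co-culture stimulated with LPS; secreted PGE2 quantified by ELISA 24 h after chemical dosing. Activity fitted bidirectionally against DMSO as negative control and baseline; parallel SRB total-protein staining served as cytotoxicity check.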

Read-out in test [14]: Macrophage colony-stimulating factor (MCSF), CSF1 (gene 1435)
Put plainly: BSK_LPS_MCSF: BioMAP Diversity Plus: LPS Assay for Macrophage colony-stimulating factor (MCSF) Biomarker Activity (AID 2283083). The conditions noted are these: primary human HUVEC with PBMC; actives raise or lower the signal. In a few lines:
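HUVEC + PBMC co-culture (human primary), 24 h post-dose; M-CSF by ELISA; gain/loss of signal fitted bidirectionally vs DMSO baseline.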

Read-out in test [15]: Tissue Factor, F3 (gene 2152)
Put plainly: BSK_LPS_TissueFactor: BioMAP Diversity Plus: LPS Assay for Tissue Factor Biomarker Activity (AID 2283084). The note with it: primary human HUVEC with PBMC; actives raise or lower the signal. The method in brief: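 HUVEC/PBMC co-culture, LPS-activated; CD142 ELISA read 24 h post-dose; bidirectional curve fit vs DMSO negative control.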

Read-out in test [16]: Tumor necrosis factor (Homo sapiens) (UniProt P01375)
Put plainly: BSK_LPS_TNFa: BioMAP Diversity Plus: LPS Assay for Tumour Necrosis Factor alpha (TNFa) Biomarker Activity (AID 2283085). The note with it: primary human HUVEC with PBMC; actives raise or lower the signal. In a few lines: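 Human umbilical vein endothelial cells co-cultured with PBMC were exposed to test chemical and TNFa measured by ELISA 24 h after dosing. Bidirectional curve fitting was done relative to DMSO as negative control and baseline.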

Read-out in test [17]: Vascular cell adhesion molecule 1 (VCAM1), VCAM1 (gene 7412)
Nature of the test: BSK_LPS_VCAM1: BioMAP Diversity Plus: LPS Assay for Vascular cell adhesion molecule 1 (VCAM1) Biomarker Activity (AID 2283086). The note with it: primary human HUVEC with PBMC; actives raise or lower the signal. In a few lines: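 Human umbilical vein endothelial cells co-cultured with peripheral blood mononuclear cells under LPS stimulation were exposed to test chemical for 24 h. VCAM-1 levels were then measured by ELISA, with bidirectional curve fitting relative to DMSO as negative control and baseline.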

Read-out in test [18]: CD38, CD38 (gene 952)
Put plainly: BSK_SAg_CD38: BioMAP Diversity Plus: SAg Assay for CD38 Biomarker Activity (AID 2283087). The conditions noted are these: primary human HUVEC with PBMC; actives raise or lower the signal. The method in brief: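 Fluorescence ELISA of cell-surface CD38 served as the read-out, with either increase or decrease fitted against DMSO controls. Cells were a human umbilical vein endothelium plus PBMC co-culture under SEB/TSST-1 stimulation, measured 24 h after dosing.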

Read-out in test [19]: CD40, CD40 (gene 958)
Nature of the test: BSK_SAg_CD40: BioMAP Diversity Plus: SAg Assay for CD40 Biomarker Activity (AID 2283088). The note with it: primary human HUVEC with PBMC; actives raise or lower the signal. The method in brief: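 HUVEC/PBMC co-culture, 24 h post-dose; CD40 by ELISA, fluorescence intensity; bidirectional fit vs DMSO negative control.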

Read-out in test [20]: CD69, CD69 (gene 969)
Nature of the test: BSK_SAg_CD69: BioMAP Diversity Plus: SAg Assay for CD69 Biomarker Activity (AID 2283089).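 On AC50: cell surface CD69 protein quantified by ELISA with fluorescence detection.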 The note with it: primary human HUVEC with PBMC; actives raise or lower the signal. The method in brief:
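ELISA, fluorescence read-out: CD69 on human umbilical vein endothelial cell + PBMC co-culture, 24 h post-dosing. Gain or loss of signal fitted bidirectionally against DMSO baseline.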

Chain of Tumor necrosis factor (Homo sapiens) (P01375 whole entry, looked up): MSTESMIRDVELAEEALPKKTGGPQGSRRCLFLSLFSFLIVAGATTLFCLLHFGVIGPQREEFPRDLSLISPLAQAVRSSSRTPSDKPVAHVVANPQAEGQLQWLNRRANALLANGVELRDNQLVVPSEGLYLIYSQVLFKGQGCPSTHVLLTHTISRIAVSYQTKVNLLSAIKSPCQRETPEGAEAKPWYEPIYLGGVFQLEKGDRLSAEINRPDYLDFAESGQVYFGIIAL
Chain of E-selectin (Homo sapiens) (P16581 whole entry, looked up): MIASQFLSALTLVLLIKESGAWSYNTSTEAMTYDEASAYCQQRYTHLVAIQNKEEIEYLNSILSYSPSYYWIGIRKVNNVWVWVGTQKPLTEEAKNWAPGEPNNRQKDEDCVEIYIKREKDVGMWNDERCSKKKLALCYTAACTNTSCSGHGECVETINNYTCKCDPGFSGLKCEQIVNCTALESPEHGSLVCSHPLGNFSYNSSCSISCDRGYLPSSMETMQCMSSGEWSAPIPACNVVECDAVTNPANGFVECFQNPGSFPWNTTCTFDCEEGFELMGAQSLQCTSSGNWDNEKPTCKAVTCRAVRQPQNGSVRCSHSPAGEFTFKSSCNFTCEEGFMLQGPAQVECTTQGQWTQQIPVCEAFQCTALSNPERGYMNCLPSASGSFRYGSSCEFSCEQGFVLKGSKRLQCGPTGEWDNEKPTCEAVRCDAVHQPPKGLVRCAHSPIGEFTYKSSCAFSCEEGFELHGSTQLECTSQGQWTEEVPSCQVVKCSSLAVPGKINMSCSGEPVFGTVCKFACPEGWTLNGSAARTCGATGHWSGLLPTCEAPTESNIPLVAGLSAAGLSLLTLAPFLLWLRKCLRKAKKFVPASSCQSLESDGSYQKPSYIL

For the compound `C=CC1(C)OC(=O)N(c2cc(Cl)cc(Cl)c2)C1=O` (stereo not given), the result in [1], in [2], in test [3], in [4], in [5] and in test [6] was inactive. The outcome in test [7], in [8], in test [9], in test [10], in test [11] and in [12] was inactive. Also, the outcome in test [13], in test [14], in test [15], in test [16], in test [17] and in [18] was inactive. Further, the outcome in test [19] and in test [20] was inactive.

For the compound `COP(N)(=O)SC` (stereo not given), the outcome in [1], in [2], in test [3], in test [4], in test [5] and in test [6] was inactive. For the same compound, the result in [7], in [8], in test [9], in test [10], in test [11] and in [12] was inactive. Also, the result in [14], in test [15], in test [16], in test [17], in test [18] and in test [19] was inactive. The outcome in test [20] was inactive. Further, the half-maximal activity concentration (AC50) in [13] was 20 µM (active).

For `C#CCOS(=O)OC1CCCCC1Oc1ccc(C(C)(C)C)cc1` (stereo not given), the half-maximal activity concentration (AC50) in [1] is 14.8 µM (active); in test [2] it was 14 µM (active); in test [4], 10.2 µM (active); in test [5], 12.1 µM (active); in test [6], 14.3 µM (active); in [7], 6.59 µM (active). The AC50 in test [8] was 4.28 µM (active); in test [9], 6.7 µM (active); in [10], 12.6 µM (active); in test [11], 16.4 µM (active); in [12], 20 µM (active); in test [14] it was 15.8 µM (active). The AC50 in [15] was 32.6 µM (active); in test [17], 10.1 µM (active); in test [18] it was 5.43 µM (active); in [19] it was 7.36 µM (active); in test [20], 5.11 µM (active). Besides, the result in [3], in test [13] and in test [16] was inactive.

On to `Cc1cc(Cl)ccc1OCC(=O)O`, for which the outcome in [1], in test [2], in test [3], in [4], in [5] and in [6] was inactive. Also, the result in test [7], in test [8], in [9], in test [10], in [11] and in test [12] was inactive. Also, the outcome in test [13], in test [14], in [15], in test [16], in [17] and in test [18] was inactive. The outcome in test [19] and in [20] was inactive.
